Laboratory results: publication PMC5540273 (PLoS ONE, 2017)

The compounds below were run on PIP5K1A. Settings: concentration: 1 μM, replicates: in singlicate; n = 1.
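Also: KINOMEscan kinase panel screen.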

SMILES | %Inh [%]
c1ccc(-c2ccnc3[nH]ccc23)cc1 [SB-693578] | 40
O=C(Nc1n[nH]c2nc(-c3cccs3)c(Br)cc12)C1CCCC1 [SB-743341] | 0
CN1c2ccc(-c3ccc(C(N)=O)cc3)cc2-c2[nH]ncc2S1(=O)=O | 0
Fc1ccc(-c2nc3n(c2-c2ccncc2)CCS3)cc1 [GI98581] | 33
CCc1ccc(-c2ccc3c(c2)-c2n[nH]cc2S(=O)(=O)N3C)cc1 | 0
COC(=O)c1cccc(NC(=O)NC2CCN(c3ccnc(Nc4ccc(F)cc4)n3)C2)c1 (centres unmarked) [GSK1379725] | 0
COc1cccc(CNC(=O)NC2CCN(c3ccnc(Nc4ccc(F)cc4)n3)C2)c1 (centres unmarked) [GSK1379723] | 0
CNc1cc(-c2ccc3c(N)n[nH]c3c2)nc(N)n1 [GSK2224810] | 18
Cc1ccc(NC(=O)Nc2ccccc2F)cc1-c1ccc(C(=O)Nc2ccncc2)cc1 [GSK1398477] | 0
CS(=O)(=O)Cc1ccc(Nc2nccc(-c3c(-c4cccc(NC(=O)C5CCCCC5)c4)nn4ncccc34)n2)cc1 [GSK350559] | 0
Cc1cccc2c(-c3ccncn3)c(-c3ccc(F)cc3)nn12 [GW515532] | 4
Cc1ccc(NC(=O)c2ccc(Cl)cc2)cc1-c1ccc(C(=O)Nc2ccncc2)cc1 [GSK1398467] | 0
COc1ccc(CSc2nnc(-c3ccc4c(c3)CCO4)o2)cc1 | 11
Cc1ccccc1-c1cc(-c2c[nH]nc2-c2ccccn2)ccn1 [GW680061] | 12
COC(=O)C(Cc1ccccc1)NC(=O)NC1CCN(c2ccnc(Nc3ccc(F)cc3)n2)C1 (centres unmarked) [GSK1379714] | 45
COc1ccc2cc(-c3nc(-c4ccccc4C(C)C)[nH]c3-c3ccncc3)ccc2c1 [SB-660566] | 18
Nc1cccc(-c2ccc3c(N)n[nH]c3c2)n1 [GSK2192730] | 39
O=C1NC(=O)C(c2ccc(Cl)cc2)=C1Nc1ccc(O)cc1 [SB-340867] | 0
CCn1c(-c2c(N)noc2C)nc2cnccc21 [SB-737856] | 0

SMILES | %Inh [%]
COC(=O)c1cccc(NC(=O)NC2CCN(c3ccnc(Nc4ccc(OC)cc4)n3)C2)c1 (centres unmarked) [GSK1379746] | 17
Cc1ccc(NC(=O)Nc2ccc(Cl)cc2)cc1-c1ccc(C(=O)Nc2ccncc2)cc1 [GSK1398472] | 11
COc1ccc(Nc2nccc(N3CCC(NC(=O)c4cc5ccccc5s4)C3)n2)cc1 (centres unmarked) [GSK1379738] | 0
CC(=O)c1cccc(NC(=O)NC2CCN(c3ccnc(Nc4ccc(F)cc4)n3)C2)c1 (centres unmarked) [GSK1379710] | 36
Cc1ccccc1Cn1ccn2c(=O)cc(N3CCOCC3)nc12 [GSK2269905] | 0
CS(=O)(=O)CCNCc1nc(-c2ccc3ncnc(Nc4ccc5c(cnn5Cc5ccccc5)c4)c3c2)cs1.Cl.Cl [GW569716] | 46
O=C1NC(=O)C(c2ccc(Cl)cc2)=C1Nc1cccc(Cl)c1 [SB-317651] | 0
Cc1ccc(-c2nc(Nc3ccncc3)c3ccccc3n2)s1 [GSK189015] | 0
Cc1ccc(NC(=O)Nc2ccc(Cl)c(C(F)(F)F)c2)cc1-c1ccc(C(=O)Nc2ccncc2)cc1 [GSK1398470] | 0
Cn1cncc1-c1cc2c(Nc3ccc(OCc4ccccc4)cc3)ncnc2cn1 [GW281179] | 0
COc1ccc(CSc2nnc(-c3ccc4ncsc4c3)o2)cc1C(F)(F)F | 0
O=C(Nc1n[nH]c2cc(-c3ccsc3)ccc12)C1CC1 [SB-732932] | 61
O=C(Nc1n[nH]c2nc(-c3cccs3)c(Br)cc12)C1CC1 [SB-735297] | 15
CNCc1ccc2nc(NC(=O)c3ccc(C(C)(C)C)cc3)cn2c1 | 0
Cc1c(Cn2c(C)c(C)n3c(=O)cc(N4CCOCC4)nc23)cccc1C(F)(F)F [GSK2328680] | 9
CC(C)c1ccc(O)cc1Nc1ccnc2ccc(C(F)(F)F)cc12 [GW482059] | 0
CSc1ccc(-c2nc3n(c2-c2ccncc2)CCC3)cc1 [SKF-105561] | 37
O=c1cc(N2CCOCC2)nc2n(Cc3ccccc3F)ccn12 [GSK2297428] | 6

The compounds below were run on PIP5K1C. Settings: concentration: 1 μM, replicates: in singlicate; n = 1.

SMILES | %Inh [%]
c1ccc(-c2ccnc3[nH]ccc23)cc1 [SB-693578] | 28
O=C(Nc1n[nH]c2nc(-c3cccs3)c(Br)cc12)C1CCCC1 [SB-743341] | 23
CN1c2ccc(-c3ccc(C(N)=O)cc3)cc2-c2[nH]ncc2S1(=O)=O | 81
Fc1ccc(-c2nc3n(c2-c2ccncc2)CCS3)cc1 [GI98581] | 47
CCc1ccc(-c2ccc3c(c2)-c2n[nH]cc2S(=O)(=O)N3C)cc1 | 45
COC(=O)c1cccc(NC(=O)NC2CCN(c3ccnc(Nc4ccc(F)cc4)n3)C2)c1 (centres unmarked) [GSK1379725] | 14
COc1cccc(CNC(=O)NC2CCN(c3ccnc(Nc4ccc(F)cc4)n3)C2)c1 (centres unmarked) [GSK1379723] | 11
CNc1cc(-c2ccc3c(N)n[nH]c3c2)nc(N)n1 [GSK2224810] | 45
Cc1ccc(NC(=O)Nc2ccccc2F)cc1-c1ccc(C(=O)Nc2ccncc2)cc1 [GSK1398477] | 0
CS(=O)(=O)Cc1ccc(Nc2nccc(-c3c(-c4cccc(NC(=O)C5CCCCC5)c4)nn4ncccc34)n2)cc1 [GSK350559] | 100
Cc1cccc2c(-c3ccncn3)c(-c3ccc(F)cc3)nn12 [GW515532] | 31
Cc1ccc(NC(=O)c2ccc(Cl)cc2)cc1-c1ccc(C(=O)Nc2ccncc2)cc1 [GSK1398467] | 45
COc1ccc(CSc2nnc(-c3ccc4c(c3)CCO4)o2)cc1 | 23
Cc1ccccc1-c1cc(-c2c[nH]nc2-c2ccccn2)ccn1 [GW680061] | 39
COC(=O)C(Cc1ccccc1)NC(=O)NC1CCN(c2ccnc(Nc3ccc(F)cc3)n2)C1 (centres unmarked) [GSK1379714] | 35
COc1ccc2cc(-c3nc(-c4ccccc4C(C)C)[nH]c3-c3ccncc3)ccc2c1 [SB-660566] | 0
Nc1cccc(-c2ccc3c(N)n[nH]c3c2)n1 [GSK2192730] | 0
O=C1NC(=O)C(c2ccc(Cl)cc2)=C1Nc1ccc(O)cc1 [SB-340867] | 40
CCn1c(-c2c(N)noc2C)nc2cnccc21 [SB-737856] | 0

SMILES | %Inh [%]
COC(=O)c1cccc(NC(=O)NC2CCN(c3ccnc(Nc4ccc(OC)cc4)n3)C2)c1 (centres unmarked) [GSK1379746] | 10
Cc1ccc(NC(=O)Nc2ccc(Cl)cc2)cc1-c1ccc(C(=O)Nc2ccncc2)cc1 [GSK1398472] | 41
COc1ccc(Nc2nccc(N3CCC(NC(=O)c4cc5ccccc5s4)C3)n2)cc1 (centres unmarked) [GSK1379738] | 40
CC(=O)c1cccc(NC(=O)NC2CCN(c3ccnc(Nc4ccc(F)cc4)n3)C2)c1 (centres unmarked) [GSK1379710] | 50
Cc1ccccc1Cn1ccn2c(=O)cc(N3CCOCC3)nc12 [GSK2269905] | 11
CS(=O)(=O)CCNCc1nc(-c2ccc3ncnc(Nc4ccc5c(cnn5Cc5ccccc5)c4)c3c2)cs1.Cl.Cl [GW569716] | 58
O=C1NC(=O)C(c2ccc(Cl)cc2)=C1Nc1cccc(Cl)c1 [SB-317651] | 28
Cc1ccc(-c2nc(Nc3ccncc3)c3ccccc3n2)s1 [GSK189015] | 22
Cc1ccc(NC(=O)Nc2ccc(Cl)c(C(F)(F)F)c2)cc1-c1ccc(C(=O)Nc2ccncc2)cc1 [GSK1398470] | 23
Cn1cncc1-c1cc2c(Nc3ccc(OCc4ccccc4)cc3)ncnc2cn1 [GW281179] | 23
COc1ccc(CSc2nnc(-c3ccc4ncsc4c3)o2)cc1C(F)(F)F | 11
O=C(Nc1n[nH]c2cc(-c3ccsc3)ccc12)C1CC1 [SB-732932] | 3
O=C(Nc1n[nH]c2nc(-c3cccs3)c(Br)cc12)C1CC1 [SB-735297] | 0
CNCc1ccc2nc(NC(=O)c3ccc(C(C)(C)C)cc3)cn2c1 | 17
Cc1c(Cn2c(C)c(C)n3c(=O)cc(N4CCOCC4)nc23)cccc1C(F)(F)F [GSK2328680] | 44
CC(C)c1ccc(O)cc1Nc1ccnc2ccc(C(F)(F)F)cc12 [GW482059] | 0
CSc1ccc(-c2nc3n(c2-c2ccncc2)CCC3)cc1 [SKF-105561] | 0
O=c1cc(N2CCOCC2)nc2n(Cc3ccccc3F)ccn12 [GSK2297428] | 31
